# According to the supplement of paper PMC8728848:
# The full list was thinned out, with the strongest signals kept by preference.
# Key:
# Test in all cases: glycan array binding signal (z-score within array); higher = stronger binding
# Settings in all cases: glycan notation: IUPAC condensed, linker removed
# [1] = biological target: Fuc(a1-2)Gal(b1-3)GalNAc(a1-3)[Fuc(a1-2)]Gal(b1-4)Glc
# How it was run: (§1)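 Glycan array data were curated from 3228 arrays in the Consortium for Functional Glycomics database and kept only where the protein sequence was available. Glycan names were converted to IUPAC-condensed notation, and columns mapping to the same glycan were averaged. The binding signal is a within-array Z-score, averaged across arrays of the same protein sequence at different concentrations or buffers and across linkers. Negative Z-scores can be read as non-binding.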
# [2] = biological target: Fuc(a1-2)Gal(b1-3)GlcNAc(b1-2)Man(a1-3)[Fuc(a1-2)Gal(b1-3)GlcNAc(b1-2)Man(a1-6)]Man(b1-4)GlcNAc(b1-4)[Fuc(a1-6)]GlcNAc
# How it was run: as §1
# [3] = biological target: Fuc(a1-2)Gal(b1-4)GlcNAc(b1-3)Gal(b1-4)GlcNAc
# How it was run: as §1
# [4] = biological target: Fuc(a1-2)Gal(b1-4)GlcNAc(b1-3)Gal(b1-4)GlcNAc(b1-2)Man(a1-3)[Fuc(a1-2)Gal(b1-4)GlcNAc(b1-3)Gal(b1-4)GlcNAc(b1-2)Man(a1-6)]Man(b1-4)GlcNAc(b1-4)GlcNAc
# How it was run: as §1
# [5] = biological target: Fuc(a1-2)Gal(b1-4)GlcNAc(b1-3)GalNAc
# How it was run: as §1
# [6] = biological target: Fuc(a1-2)Gal(b1-4)GlcNAc(b1-6)GalNAc
# How it was run: as §1
# [7] = biological target: Fuc(a1-2)Gal(b1-4)GlcNAc6S
# How it was run: as §1
# [8] = biological target: Fuc(a1-2)[GalNAc(a1-3)]Gal(b1-3)GalNAc(a1-3)[Fuc(a1-2)]Gal(b1-4)GlcNAc
# How it was run: as §1
# [9] = biological target: Fuc(a1-2)[GalNAc(a1-3)]Gal(b1-4)GlcNAc(b1-2)Man(a1-3)[Fuc(a1-2)[GalNAc(a1-3)]Gal(b1-4)GlcNAc(b1-2)Man(a1-6)]Man(b1-4)GlcNAc(b1-4)[Fuc(a1-6)]GlcNAc
# How it was run: as §1
# [10] = biological target: Fuc(a1-2)[GalNAc(a1-3)]Gal(b1-4)[Fuc(a1-3)]GlcNAc(b1-3)GalNAc
# How it was run: as §1
# [11] = biological target: Fuc(a1-3)[Gal(b1-4)]GlcNAc(b1-2)Man(a1-3)[Fuc(a1-3)[Gal(b1-4)]GlcNAc(b1-2)Man(a1-6)]Man(b1-4)GlcNAc(b1-4)[Fuc(a1-6)]GlcNAc
# How it was run: as §1
# [12] = biological target: Fuc(a1-3)[Gal(b1-4)]GlcNAc(b1-3)Gal(b1-3)[Fuc(a1-4)]GlcNAc
# How it was run: as §1
# [13] = biological target: Fuc(b1-3)GlcNAc
# How it was run: as §1
# [14] = biological target: Gal(a1-4)Gal(b1-4)Glc
# How it was run: as §1
# [15] = biological target: Gal(b1-3)Gal
# How it was run: as §1
# [16] = biological target: Gal(b1-3)Gal(b1-4)GlcNAc
# How it was run: as §1
# [17] = biological target: Gal(b1-3)GalNAc(a1-3)[Fuc(a1-2)]Gal(b1-4)Glc
# How it was run: as §1
# [18] = biological target: Gal(b1-3)GalNAc(b1-3)Gal
# How it was run: as §1
# [19] = biological target: Gal(b1-3)GalNAc(b1-4)Gal(b1-4)Glc
# How it was run: as §1
# [20] = biological target: Gal(b1-3)GlcNAc(b1-2)Man(a1-3)[Gal(b1-3)GlcNAc(b1-2)Man(a1-6)]Man(b1-4)GlcNAc(b1-4)GlcNAc
# How it was run: as §1
# [21] = biological target: Gal(b1-3)GlcNAc(b1-3)Gal(b1-4)[Fuc(a1-3)]GlcNAc
# How it was run: as §1
# [22] = biological target: Gal(b1-3)[Fuc(a1-4)]GlcNAc(b1-2)Man(a1-3)[Gal(b1-3)[Fuc(a1-4)]GlcNAc(b1-2)Man(a1-6)]Man(b1-4)GlcNAc(b1-4)[Fuc(a1-6)]GlcNAc
# How it was run: as §1
# [23] = biological target: Gal(b1-3)[Neu5Ac(a2-6)]GalNAc
# How it was run: as §1
# [24] = biological target: Gal(b1-4)GlcNAc(b1-3)Gal(b1-4)GlcNAc(b1-2)Man(a1-3)[Gal(b1-4)GlcNAc(b1-3)Gal(b1-4)GlcNAc(b1-2)Man(a1-6)]Man(b1-4)GlcNAc(b1-4)GlcNAc
# How it was run: as §1
# [25] = biological target: Gal(b1-4)GlcNAc(b1-3)Gal(b1-4)GlcNAc(b1-3)Gal(b1-4)GlcNAc(b1-3)Gal(b1-4)GlcNAc(b1-2)[Gal(b1-4)GlcNAc(b1-3)Gal(b1-4)GlcNAc(b1-3)Gal(b1-4)GlcNAc(b1-3)Gal(b1-4)GlcNAc(b1-6)]Man(a1-6)[Gal(b1-4)GlcNAc(b1-3)Gal(b1-4)GlcNAc(b1-3)Gal(b1-4)GlcNAc(b1-3)Gal(b1-4)GlcNAc(b1-2)Man(a1-3)]Man(b1-4)GlcNAc(b1-4)[Fuc(a1-6)]GlcNAc
# How it was run: as §1
# [26] = biological target: Gal(b1-4)GlcNAc(b1-3)Gal(b1-4)GlcNAc(b1-3)GalNAc
# How it was run: as §1
# [27] = biological target: Gal(b1-4)GlcNAc(b1-3)Gal(b1-4)[Fuc(a1-3)]GlcNAc(b1-3)Gal(b1-4)[Fuc(a1-3)]GlcNAc
# How it was run: as §1
# [28] = biological target: Gal(b1-4)GlcNAc(b1-3)[Gal(b1-4)GlcNAc(b1-6)]Gal(b1-4)GlcNAc
# How it was run: as §1
# [29] = biological target: Gal3S(b1-4)[Fuc(a1-3)]GlcNAc
# How it was run: as §1
# [30] = biological target: GlcA(b1-3)GlcNAc
# How it was run: as §1
# [31] = biological target: GlcNAc(a1-4)Gal(b1-4)GlcNAc(b1-3)Gal(b1-4)Glc
# How it was run: as §1
# [32] = biological target: GlcNAc(b1-2)[GlcNAc(b1-4)]Man(a1-3)[GlcNAc(b1-4)][GlcNAc(b1-2)[GlcNAc(b1-6)]Man(a1-6)]Man(b1-4)GlcNAc(b1-4)[Fuc(a1-6)]GlcNAc
# How it was run: as §1
# [33] = biological target: GlcNAc(b1-3)Gal(b1-4)GlcNAc(b1-3)Gal(b1-4)GlcNAc(b1-2)Man(a1-3)[GlcNAc(b1-3)Gal(b1-4)GlcNAc(b1-3)Gal(b1-4)GlcNAc(b1-2)Man(a1-6)]Man(b1-4)GlcNAc(b1-4)GlcNAc
# How it was run: as §1
# [34] = biological target: GlcNAc(b1-3)Gal(b1-4)GlcNAc(b1-3)Gal(b1-4)GlcNAc(b1-3)Gal(b1-4)GlcNAc(b1-3)Gal(b1-4)GlcNAc(b1-2)Man(a1-3)[GlcNAc(b1-3)Gal(b1-4)GlcNAc(b1-3)Gal(b1-4)GlcNAc(b1-3)Gal(b1-4)GlcNAc(b1-3)Gal(b1-4)GlcNAc(b1-2)Man(a1-6)]Man(b1-4)GlcNAc(b1-4)GlcNAc
# How it was run: as §1
# [35] = biological target: GlcNAc(b1-3)[GlcNAc(b1-6)]Gal(b1-4)GlcNAc
# How it was run: as §1
# [36] = biological target: GlcNAc(b1-4)GlcNAc(b1-4)GlcNAc(b1-4)GlcNAc(b1-4)GlcNAc(b1-4)GlcNAc
# How it was run: as §1
# [37] = biological target: Kdn(a2-3)Gal(b1-3)GlcNAc
# How it was run: as §1
# [38] = biological target: Man(a1-3)[Man(a1-6)]Man(a1-6)[Man(a1-3)]Man(b1-4)GlcNAc(b1-4)GlcNAc
# How it was run: as §1
# [39] = biological target: Neu5Ac(a2-3)Gal(b1-3)GalNAc(b1-4)[Neu5Ac(a2-8)Neu5Ac(a2-3)]Gal(b1-4)Glc
# How it was run: as §1
# [40] = biological target: Neu5Ac(a2-3)Gal(b1-3)GalNAc6S
# How it was run: as §1
# [41] = biological target: Neu5Ac(a2-3)Gal(b1-3)GlcNAc(b1-3)Gal(b1-4)GlcNAc
# How it was run: as §1
# [42] = biological target: Neu5Ac(a2-3)Gal(b1-3)[Fuc(a1-4)]GlcNAc
# How it was run: as §1
# [43] = biological target: Neu5Ac(a2-3)Gal(b1-4)GlcNAc(b1-2)Man(a1-3)[Neu5Ac(a2-3)Gal(b1-4)GlcNAc(b1-2)Man(a1-6)]Man(b1-4)GlcNAc(b1-4)GlcNAc
# How it was run: as §1
# [44] = biological target: Neu5Ac(a2-3)Gal(b1-4)GlcNAc6S
# How it was run: as §1
# [45] = biological target: Neu5Ac(a2-3)Gal(b1-4)[Fuc(a1-3)]GlcNAc(b1-3)Gal
# How it was run: as §1
# [46] = biological target: Neu5Ac(a2-3)Gal(b1-4)[Fuc(a1-3)]GlcNAc(b1-3)GalNAc
# How it was run: as §1
# [47] = biological target: Neu5Ac(a2-3)Gal(b1-4)[Fuc(a1-3)]GlcNAc(b1-6)[Gal(b1-3)]GalNAc
# How it was run: as §1
# [48] = biological target: Neu5Ac(a2-3)GalNAc(b1-4)GlcNAc
# How it was run: as §1
# [49] = biological target: Neu5Ac(a2-3)[Neu5Ac(a2-6)]GalNAc
# How it was run: as §1
# [50] = biological target: Neu5Ac(a2-6)Gal(b1-3)GlcNAc(b1-3)[Gal(b1-4)GlcNAc(b1-6)]Gal(b1-4)Glc
# How it was run: as §1
# [51] = biological target: Neu5Ac(a2-6)Gal(b1-4)GlcNAc(b1-3)Gal(b1-4)GlcNAc(b1-3)Gal(b1-4)GlcNAc(b1-2)Man(a1-3)[Neu5Ac(a2-6)Gal(b1-4)GlcNAc(b1-3)Gal(b1-4)GlcNAc(b1-3)Gal(b1-4)GlcNAc(b1-2)Man(a1-6)]GalNAc
# How it was run: as §1
# [52] = biological target: Neu5Ac(b2-6)GalNAc
# How it was run: as §1
# [53] = biological target: Neu5Ac9Ac(a2-3)Gal(b1-4)GlcNAc
# How it was run: as §1
# [54] = biological target: Neu5Gc(a2-3)Gal(b1-4)GlcNAc
# How it was run: as §1
binder,measurement,setting,value
"CFEM-CGl (Candida glabrata), Q6FRS0 (protein) VLATPPACLLACVAQVSKQSSQCHTLNQVGCFCENENTAIKNCLDSICPNGNSDAAYTAFKNSCGDVGKAVASV",glycan array binding signal (z-score),[1],-0.334
same,glycan array binding signal (z-score),[2],-0.163
same,glycan array binding signal (z-score),[3],-0.233
same,glycan array binding signal (z-score),[4],-0.168
same,glycan array binding signal (z-score),[5],8.8
same,glycan array binding signal (z-score),[6],0.206
same,glycan array binding signal (z-score),[7],-0.397
same,glycan array binding signal (z-score),[8],-0.609
same,glycan array binding signal (z-score),[9],-0.183
same,glycan array binding signal (z-score),[10],4.55
same,glycan array binding signal (z-score),[11],-0.347
same,glycan array binding signal (z-score),[12],-0.484
same,glycan array binding signal (z-score),[13],-0.346
same,glycan array binding signal (z-score),[14],-0.153
same,glycan array binding signal (z-score),[15],3.15
same,glycan array binding signal (z-score),[16],2.81
same,glycan array binding signal (z-score),[17],0.176
same,glycan array binding signal (z-score),[18],6.73
same,glycan array binding signal (z-score),[19],9.88
same,glycan array binding signal (z-score),[20],-0.248
same,glycan array binding signal (z-score),[21],-0.497
same,glycan array binding signal (z-score),[22],-0.165
same,glycan array binding signal (z-score),[23],2.93
same,glycan array binding signal (z-score),[24],4.99
same,glycan array binding signal (z-score),[25],0.09
same,glycan array binding signal (z-score),[26],0.84
same,glycan array binding signal (z-score),[27],-0.249
same,glycan array binding signal (z-score),[28],-0.249
same,glycan array binding signal (z-score),[29],-0.353
same,glycan array binding signal (z-score),[30],-0.457
same,glycan array binding signal (z-score),[31],-0.384
same,glycan array binding signal (z-score),[32],-0.628
same,glycan array binding signal (z-score),[33],3.84
same,glycan array binding signal (z-score),[34],-0.264
same,glycan array binding signal (z-score),[35],-0.258
same,glycan array binding signal (z-score),[36],0.197
same,glycan array binding signal (z-score),[37],-0.288
same,glycan array binding signal (z-score),[38],-0.003
same,glycan array binding signal (z-score),[39],-0.372
same,glycan array binding signal (z-score),[40],0.752
same,glycan array binding signal (z-score),[41],-0.343
same,glycan array binding signal (z-score),[42],-0.12
same,glycan array binding signal (z-score),[43],-0.517
same,glycan array binding signal (z-score),[44],-0.111
same,glycan array binding signal (z-score),[45],-0.311
same,glycan array binding signal (z-score),[46],3.44
same,glycan array binding signal (z-score),[47],0.977
same,glycan array binding signal (z-score),[48],-0.449
same,glycan array binding signal (z-score),[49],-0.425
same,glycan array binding signal (z-score),[50],-0.355
same,glycan array binding signal (z-score),[51],4.31
same,glycan array binding signal (z-score),[52],0.161
same,glycan array binding signal (z-score),[53],-0.485
same,glycan array binding signal (z-score),[54],-0.194
